Source: PubChem (The Scripps Research Institute Molecular Screening Center)
PAFAH1B2 FP inh – inhibitors of human PAFAH1B2. P68402. actives 1.2% (n = 340,000). inhibition, % at 3.39 µM. recombinant PAFAH1B2, FP-rhodamine activity probe, fluorescence polarization;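 active = inhibition above the mean of all tested compounds plus 3 SD, cut at about 24% in these data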;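 also: 0% = enzyme with DMSO and 100% = wells lacking PAFAH1B2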
Fam108B inh – blocks mouse Fam108B hydrolase in RBBP9 counter-screen. AID 1947. inhibition, % at 9.51 µM. recombinant Fam108B, FP-Rh probe fluorescence polarization. actives 0.33% (n = 300,000);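 active = inhibition above the screen mean inhibition plus 3 SD, computed separately per campaign, cut at about 18% in these data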;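 also: inhibitors lower polarization as less probe binds the enzyme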
PME-1 primary – PME-1 (human) inhibition; Q9Y570; recombinant PME-1, FP-Rh probe fluorescence polarization; inhibition, % at 5.9 µM; actives 0.53% (n = 320,000);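 active = inhibition above the campaign mean of all compounds plus 3 SD, cut at about 26% in these data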;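 also: competitive labeling of PME-1 active site by serine hydrolase directed probe; 0% = PME-1 with DMSO and 100% = wells lacking PME-1 enzyme; inhibitors block probe labeling so polarization falls and inhibition rises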
Target sequence (Q9Y570 whole entry, looked up): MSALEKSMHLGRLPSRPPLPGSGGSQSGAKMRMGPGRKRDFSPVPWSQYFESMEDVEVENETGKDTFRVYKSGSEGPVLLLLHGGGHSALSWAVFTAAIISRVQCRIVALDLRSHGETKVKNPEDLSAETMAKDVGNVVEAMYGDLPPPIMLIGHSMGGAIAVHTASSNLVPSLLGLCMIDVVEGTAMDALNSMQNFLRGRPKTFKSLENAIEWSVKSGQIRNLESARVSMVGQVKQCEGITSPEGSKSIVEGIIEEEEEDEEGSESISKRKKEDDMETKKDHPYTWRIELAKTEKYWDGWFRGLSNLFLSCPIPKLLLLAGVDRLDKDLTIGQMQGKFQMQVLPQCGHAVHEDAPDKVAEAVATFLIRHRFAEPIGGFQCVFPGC
PAFAH2 inh – inhibitors of human PAFAH2; Q99487; AID 492956; recombinant PAFAH2, FP-rhodamine activity probe, fluorescence polarization; actives 0.99% (n = 340,000); inhibition, % at 3.39 µM;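 active = inhibition above the mean over all tested compounds plus 3 SD, cut at about 30% in these data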;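 also: inhibitors block probe labeling of enzyme so polarization drops; 0% = enzyme with DMSO and 100% = wells lacking PAFAH2 protein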
PAFAH1B3 inh – blocks human PAF acetylhydrolase 1B catalytic subunit 3. AID 492972. actives 0.28% (n = 340,000). inhibition, % at 3.39 µM. Q15102. recombinant PAFAH1B3, FP-rhodamine probe, fluorescence polarization;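 active = inhibition above the screen-wide average of all tested compounds plus 3 SD, cut at about 25% in these data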;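 also: 0% = enzyme with DMSO only and 100% = wells lacking PAFAH1B3 protein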
Target sequence (Q15102 whole entry, looked up): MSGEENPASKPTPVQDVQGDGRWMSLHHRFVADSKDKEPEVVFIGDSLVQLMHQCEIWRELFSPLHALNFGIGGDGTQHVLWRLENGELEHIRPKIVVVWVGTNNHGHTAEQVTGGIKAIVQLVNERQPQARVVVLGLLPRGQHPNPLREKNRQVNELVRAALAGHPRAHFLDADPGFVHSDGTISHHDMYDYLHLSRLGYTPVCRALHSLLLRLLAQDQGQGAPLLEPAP
pPAFAH inh – pPAFAH (human) enzyme inhibition | Q13093 | actives 1.5% (n = 330,000) | inhibition, % at 3.39 µM | recombinant pPAFAH, FP-rhodamine probe fluorescence polarization;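 active = inhibition above the mean inhibition across the screen plus 3 SD, cut at about 25% in these data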;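 also: inhibitors block binding of the rhodamine activity-based probe so polarization drops; 0% = enzyme with DMSO and 100% = wells lacking pPAFAH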
* hit, by the source's call; x = no result shown. An excerpt weighted towards active compounds, which were near 2.9% of everything screened.

SMILES	PAFAH1B2 FP inh	Fam108B inh	PME-1 primary	PAFAH2 inh	PAFAH1B3 inh	pPAFAH inh
COC(=O)c1ccc(C23CC4(C2)[C@H](CN(Cc2ccc(C(F)(F)F)cc2)[C@@H]4c2ccccc2)C3c2ccc(Cl)nc2)cc1 (stereo partly drawn)	x	-6.6	-7.0	x	x	-7.3
COCCN=c1scc(-c2ccc3c(c2)NC(=O)CO3)n1/N=C(\C)c1ccc(O)cc1	2.3	4.9	11.3	1.7	-2.2	11.8
CC(C)(C)c1ccc(OCC(=O)NNC(=S)NC(=O)c2ccccc2[N+](=O)[O-])c(Br)c1	38.9*	3.5	2.5	11.6	6.2	29.3*
CC(C)c1nnc(SCC(=O)N2CCN(C(=O)c3ccco3)CC2)n1N	2.7	-3.1	-8.3	-0.1	5.9	3.4
CC(C)(C)c1nnc(NC(=O)c2cccs2)s1	-2.6	-4.8	-1.6	-0.2	4.3	5.2
CCC(CC)COC(=O)C1=C(C)NC(=O)NC1c1ccc(N(C)C)cc1 (stereo not drawn)	28.2*	3.6	2.0	4.4	3.7	14.7
COc1cc(N/C=C(\C(C)=O)c2ccccc2)cc(OC)c1	-2.5	1.3	1.8	-6.7	4.5	30.9*
O=C(NCC(c1ccco1)N1CCCCC1)c1ccc(NS(=O)(=O)c2ccc(F)cc2)cc1 (stereo not drawn)	5.3	-2.4	-3.4	-3.9	-3.6	-0.1
C[C@@H]1CN([C@@H](C)CO)C(=O)c2cc(NS(=O)(=O)c3cccs3)ccc2O[C@H]1CN(C)Cc1ccc(C(F)(F)F)cc1	5.3	x	x	4.2	8.5	27.3*
c1ccc(C2OCCN2c2ccccc2)cc1 (stereo not drawn)	10.5	x	x	1.0	12.2	x
O=S(c1ccccc1)C(c1ccccc1)c1ccccc1 (stereo not drawn)	24.2*	x	x	4.5	13.3	x
CN(Cc1ccccc1F)C(=O)CCNC(=O)c1ccc(C(C)(C)C)cc1	27.9*	x	-3.0	-3.2	1.5	4.8
O=C(O)[C@H](Cc1ccccc1)NC(=O)C(c1ccccc1)(c1ccccc1)c1ccccc1	2.4	-1.1	3.2	4.9	5.4	3.2
Cc1ccc(S(=O)(=O)NCCCCC(NC(=O)OC(C)(C)C)C(=O)O)cc1 (stereo not drawn) (tested in a mixture with another compound)	4.6	-0.1	5.0	-1.6	-0.3	2.6
O=C1NN(c2ccc(Cl)cc2)C(=O)/C1=C\c1ccc(-c2cccc(C(=O)O)c2)o1	20.8	x	x	36.1*	27.0*	x
O=C1CCN(S(=O)(=O)c2ccccc2)CCN1CCOCc1ccc(C(F)(F)F)cc1	9.2	1.9	0.8	0.8	3.4	16.6
CN(C)S(=O)(=O)c1cc(NC(=O)COC(=O)CC2CC3CCC2C3)ccc1Cl (stereo not drawn)	5.6	x	x	77.0*	0.8	26.3*
CCc1ccc(NC(=O)Nc2cccs2)cc1	8.4	3.2	34.4*	0.1	10.7	17.8
CN(C1=C(NC(=O)c2ccccc2)C(=O)c2ccccc2C1=O)C1CCS(=O)(=O)C1 (stereo not drawn)	16.8	5.5	6.1	37.7*	50.8*	14.1
CC(C)(C)OC(=O)NCCCC1=CC2=CC(=O)C(C)(OC(=O)c3ccc(Cl)nc3)C(=O)C2=CO1 (stereo not drawn)	x	7.5	25.2	x	x	40.4*
COc1ccc(NC(=O)N(C)C[C@H]2Oc3ccc(NS(=O)(=O)c4ccccc4)cc3C(=O)N([C@H](C)CO)C[C@@H]2C)cc1	4.1	x	x	6.2	8.9	x
CN(CC(=O)Nc1ccc(C#N)cc1)CC(=O)Nc1ccc(N2CCOCC2)cc1	6.4	5.7	8.4	1.2	5.0	6.6
CC(C)(C)NC(=O)C1CCC(C)(C(=O)O)C1(C)C (stereo not drawn)	1.5	2.9	2.4	-0.2	1.9	1.1
COc1ccc(CNC(=O)C(=O)NCC2OCCN2S(=O)(=O)c2ccccc2)cc1 (stereo not drawn)	11.7	-4.2	-1.3	-7.2	12.2	4.8
COc1ccc(N(CC(=O)NC2CCCC2)C(=O)CCC(=O)Nc2cc(C)on2)cc1	3.9	0.9	-0.6	3.8	1.0	2.0
SMILES	PAFAH1B2 FP inh	Fam108B inh	PME-1 primary	PAFAH2 inh	PAFAH1B3 inh	pPAFAH inh
CCOC(=O)c1cc(C(=O)c2cc(Br)ccc2O)coc1=N	6.3	5.0	2.4	1.9	8.1	3.6
COc1cc(/C=N/N2CCCCC2)cc([N+](=O)[O-])c1O	-0.6	4.4	-0.5	6.0	10.9	28.5*
C[C@H]1CN([C@@H](C)CO)C(=O)c2cccc(NC(=O)Nc3ccc(C(F)(F)F)cc3)c2O[C@H]1CN(C)C	3.1	x	x	-13.4	10.4	29.7*
COc1ccc(NS(=O)(=O)c2cccc(C(=O)NCC3(N4CCCCC4)CCCCC3)c2)cc1	-1.0	0.2	2.3	-1.5	6.7	31.9*
CCCCOC(=O)Nc1nnc(CCc2ccccc2)s1	6.6	-0.3	3.6	-1.5	3.5	26.4*
CCOc1ccccc1/C=C(/C#N)C(N)=O	7.4	2.6	-0.5	-3.2	3.0	6.2
CC(C)CCNC(=O)c1cc(-c2ccco2)nc2ccccc12	-1.4	4.4	-0.9	2.7	0.1	-1.4
CC(=O)N1C(C)(C)CC(=NOC(=O)c2ccc(C)cc2)CC1(C)C	0.4	-3.4	-5.5	82.6*	9.8	25.1*
Cc1ccc(Nc2cc(C)nn2-c2nc(C)cc(=O)[nH]2)cc1	-2.5	5.8	5.0	4.3	3.4	29.9*
CCN(Cc1ccccc1)C(=O)COc1cc(=O)n(CC)c2ccccc12	6.8	5.2	6.9	4.0	1.8	5.9
CC1CCN(c2ccc(C(=O)O)cc2NS(=O)(=O)c2ccc(Br)cc2)CC1	28.2*	4.8	3.6	10.5	7.1	3.4
CCCCn1c(NC(=O)c2ccco2)c(S(=O)(=O)c2ccc(C)cc2)c2nc3ccccc3nc21	0.8	x	x	3.7	-5.4	x
O=C(CCC(=O)N1CCSc2ccccc21)NCc1ccc(Cl)cc1	25.0*	-2.3	0.4	9.3	-3.2	0.1
O=C(COC(=O)c1ccccc1Cl)NC1CCCCCC1	4.7	x	x	79.1*	6.0	31.1*
COc1ccc(OC)c(NC(=O)CN2CCC(C(=O)c3ccc(C)cc3)CC2)c1	0.0	0.2	5.8	-7.2	7.4	28.7*
Cc1c(C(c2cccs2)c2c(C)n(C)n(-c3ccccc3)c2=O)c(=O)n(-c2ccccc2)n1C	6.4	1.1	-2.3	0.7	5.3	5.9
CNC(=O)CC(CC(=O)c1ccccc1)c1ccccc1 (stereo not drawn)	0.8	x	0.4	2.1	9.3	-0.3
O=C(CCNC(=O)C1CCN(S(=O)(=O)c2ccc(F)cc2)CC1)NCc1ccc(F)cc1	27.1*	-0.7	22.9	5.8	7.3	3.7
O=c1cc(CN2CCN(c3ccccc3O)CC2)nc2sccn12	2.7	-3.1	-1.1	5.6	5.7	2.9
N#C/C(=C\c1coc2ccccc2c1=O)C(N)=S	-4.6	-5.6	-4.1	-3.7	-7.7	-1.0
Cc1ccc(S(=O)(=O)Nc2ccccc2C(=O)OC(C)C(=O)Nc2ccc3ccccc3c2)cc1[N+](=O)[O-] (stereo not drawn)	-6.0	-11.0	-13.2	13.1	-13.4	13.2
O=c1[nH]c2cc(Br)cnc2nc1/C=C(\O)c1ccc(F)cc1	-2.6	-0.9	18.5	-14.7	-0.2	6.5
CCC(CC)NC(=O)CSc1ccc(S(=O)(=O)N2CCOCC2)cn1	3.5	x	-0.9	2.6	5.1	-5.8
CCc1ccc(-c2cn(C3CCCCC3)c(=S)[nH]2)cc1	0.7	7.7	8.2	8.7	5.6	29.6*
